High-throughput results from PubChem.
Only some compounds are listed: those with a hit (about 0.86% of all), similar ones and a draw of the others.
CDC25B CDK2 inh: primary biochemical HTRF screen for blockers of M-phase inducer phosphatase 2 binding to CDK2/cyclin A; P30305+P24941; HTRF CDC25B-CDK2/CyclinA binding, anti-His/anti-Flag; hits give high values; z-score (concentration not given with the values); actives 0.72% (n = 94,000); AID 1259370, 2018; in the data active = z-score above about 3.2
TAR Tat displ: TAR RNA-Tat peptide displacers, HIV-1, primary screen, biochemical, FRET, FAM/TAMRA-labeled Tat. actives 0.6% (n = 100,000). z-score (no concentration beside the values). HIV-1 TAR RNA, Tat peptide displacement FRET; hits give high values; active = z-score of 3 or more in at least 2 runs
Active calls of the source: *; x = no result given.

SMILES	CDC25B CDK2 inh	TAR Tat displ
CCCS(=O)(=O)N1CCCc2ccc(NS(=O)(=O)c3ccc(F)cc3)cc21	x	1.3
O=C(CSc1nc2ccccc2s1)Nc1ccc2nc(SCC(=O)Nc3ccccc3F)sc2c1	-4.1	x
CCN1CCN(c2cc(NCC(=O)O)c3c4c(onc24)-c2ccccc2C3=O)CC1	0.53	0.3
Cc1ccc(S(=O)(=O)c2nc(S(=O)(=O)c3ccccc3)sc2NCc2ccco2)cc1	-1.62	-1.09
CN1CCc2c(sc3c2C(=O)NC(c2ccc(O)c(O)c2)N3)C1 (stereo not given)	-0.12	12.6*
COc1cc(C2Nc3cccc4cccc(c34)N2)cc(OC)c1OC	-1.38	x
Cc1ccc(S(=O)(=O)Nc2c3ccccc3c(O)c3c4c(oc23)CC(C)(C)CC4=O)cc1	17.9*	x
O=C(C1CC(=O)N(c2ccccc2)C1)N1CCC(NS(=O)(=O)c2ccccc2)CC1 (stereo not given)	x	0.57
N#CC1=C2SCN(C3CCCCC3)CN2C(=O)CC1c1ccc(Br)cc1 (stereo not given)	-1.15	-1.11
Brc1cccc(CNCc2cccn2-c2nnc(N3CCOCC3)s2)c1	x	0.18
Cn1c(=O)sc2cc(NC(=O)Cn3c(=O)oc4ccccc43)ccc21	7.49*	1.7
O=C(O)CCCCCn1c(=O)[nH]c2ccccc2c1=O	-0.56	1.63
O=C(NCC1CC1)c1cccn2c(-c3ccccc3F)nnc12	x	0.92
CC1CCCN(c2cc(NCCCC(=O)O)c3c4c(onc24)-c2ccccc2C3=O)C1 (stereo not given)	0.56	-2.21
CCN(CC)C(=O)c1sc(NC(=O)c2cc(-c3ccc(C)o3)nc3ccccc23)c(C(N)=O)c1C	0.85	8.51*
Cc1ccc(-c2nnc3sc(/C=C/c4ccco4)nn23)cc1	14.3*	19.7*
CCCCc1nn2c(C)c(-c3ccccc3)nc2s1	0.6	1.15
Nc1cccc2nsnc12	-2.09	x
Cc1oc2ccc(NS(=O)(=O)c3ccc(F)cc3)cc2c1C(=O)O	0.13	1.66
O=C1c2ccccc2C(=O)c2c1ccc(C(=O)O)c2[N+](=O)[O-]	-0.12	x
O=C1c2ccccc2-c2onc3c(N4CCN(C(=O)c5ccco5)CC4)cc(NCc4ccco4)c1c23	1.63	15.1*
C=C(C)/C=C1/C=CC(=O)C(C)=C1	x	4.55*
CSc1ccc(C2CC(=O)N3CN(c4ccccc4C)CSC3=C2C#N)cc1 (stereo not given)	14.6*	0.58
COc1ccc(Cl)cc1Nc1nc(-c2c(C)nc3ccccn23)cs1	6.62	8.26*
COc1cc(OC)c2nc(C)c3c(c2c1)CN(C(=O)Nc1cccc(C(F)(F)F)c1)C3	15.1*	x
SMILES	CDC25B CDK2 inh	TAR Tat displ
CC(C)(C)c1ccc(S(=O)(=O)N2CCC(CN)CC2)cc1	1.52	0.31
Cc1nc(N2CCCC(C(=O)NC3CC3)C2)c2c(C)noc2n1 (stereo not given)	x	10.9*
Cc1c(NC(=O)Nc2ccccc2Cl)sc2nc3n(c(=O)c12)CCC(C)CC3 (stereo not given)	-2.5	0.25
COc1ccc(-c2noc(CC3CCCCC3)n2)cc1OC	16*	1.64
Cc1nc(SCc2cc(=O)n3nc(CC(C)C)sc3n2)n[nH]1	x	1.26
Cc1cc2c(cc1S(=O)(=O)Nc1ccc(F)c(F)c1)OCC(=O)N2	x	1.1
Cc1cc(-c2ccc(=O)[nH]n2)cc(S(=O)(=O)N2CCN(c3ccccc3)CC2)c1C	x	1.9
CCS(=O)(=O)N1CCCc2ccc(NS(=O)(=O)c3cc(OC)ccc3OC)cc21	x	-0.11
O=C(CN1C(=O)c2ccccc2S1(=O)=O)Nc1ccc(N2CCCC2)cc1	11.3*	14.9*
COc1ccc(-c2cc3c4c(C)n(Cc5ccc6c(c5)OCO6)c(C)c4c(C)nn3c2)cc1	-1.71	-0.06
Cc1ccc(-c2nc3nc(C)cc(C)n3n2)cc1	1.35	-0.56
CCOC(=O)c1nc2ccccc2[nH]c1=O	18.4*	-0.31
Cn1nc(Br)nc1Sc1ccccc1N	x	1.72
CC(=O)c1ccc(NC(=O)CSc2nnc(-c3ccc4ccccc4c3)n2C)cc1	6.91*	x
O=C(Nc1ccccc1Br)c1nc2ccccc2nc1Cl	0.26	-0.12
O=C(C1=NNCC1c1ccc(Cl)cc1)c1ccc2ccccc2c1 (stereo not given)	-1.2	x
O=C(CCC(=O)N1CCOc2ccc(Cl)cc21)NCCCN1CCC(N2CCCCC2)CC1	-2.46	-0.01
COc1cccc(C2Nc3cccc4cccc(c34)N2)c1O	0.43	21.9*
Cc1ccc(C)n1-c1nnc(N2CCCC(C(=O)NCCCOC(C)C)C2)s1 (stereo not given)	-0.12	-0.57
Cc1ssc(=S)c1-c1ccccc1	5.7*	x
CCCc1nn2c(=O)cc(CSc3nc(-c4ccco4)nc4cc(=O)[nH]n34)nc2s1	x	0.67
COc1ccc(C2CC(=O)Nc3nc(N)[nH]c(=O)c32)cc1 (stereo not given)	1.19	0.84
CC(Sc1nc2ncccc2o1)C(=O)Nc1ccc2c(c1)OCCO2 (stereo not given)	x	-0.13
Cc1cc(SCC(=O)N2CCOCC2)nc(C)n1	-1.73	2
Cc1c(Cl)cccc1Nc1ccccc1C(=O)O	x	1.07
SMILES	CDC25B CDK2 inh	TAR Tat displ
COc1ccc(/C=C/C(=O)O)cc1OC	x	0.69
O=c1[nH]cc(Cl)cc1Cl	6.39*	x
NC(=O)c1nc(Nc2ccccc2)sc1NC(=O)c1cc(-c2ccco2)nc2ccccc12	x	20.5*
CN1CCc2cc(NC(=O)Nc3cccnc3)ccc21	22.8*	x
CCn1c2ccccc2c2nnc(NCc3ccccc3)nc21	-1.06	0.06
Cc1ccc(C)n1-c1ccc(Cl)c(C(=O)NN)c1	18.8*	x
COC(=O)c1noc2ncnc(Nc3ccc(Br)cc3F)c12	-1.97	-0.69
Cc1cccc(N2CCN(c3cc(C)nc4nc(-c5ccco5)nn34)CC2C)c1 (stereo not given)	x	-2.54
O=C(c1[nH]nc2c1CCc1ccccc1-2)N1CCN(c2ccc(F)cc2)CC1	x	0.09
Cc1ccccc1-c1nc(Cn2c(=O)cc(C)c3c(C)nn(C)c32)c(C)o1	x	0.86
O=C(CCCc1ccccc1)N1N=C(C2CCCCC2)CC1(O)C(F)(F)F (stereo not given)	-1.76	x
CCOC(=O)c1c(C)oc2c1c1c(c3ccccc32)OCN(CC2CCCO2)C1 (stereo not given)	16.7*	-5.38
CS(=O)(=O)c1cccc(C(=O)Nc2nc(-c3nc4ccccc4s3)cs2)c1	x	0.3
BrC=C=CCN(CC=C=CBr)Cc1ccccc1	4.3*	x
O=C(Nc1cccc(Br)c1)C1CCN(c2ccc(-c3cccs3)nn2)CC1	x	-1.51
CCC1=Nc2cc(C(=O)NC(C)CC)ccc2Sc2ccccc21 (stereo not given)	2.37	-0.04
Cc1sc2c(c1C)CSC(C(=O)Oc1cncc(Cl)c1)=C2	x	0.9
COc1ccc(Cl)cc1Nc1ncnc2sc(C(=O)O)c(C)c12	x	3.89*
O=C(O)c1cc(-c2ccc(O)cc2)nc2ccc(Br)cc12	-1.15	x
CN(C)CCCNc1cc(N2CCN(c3ccc(F)cc3)CC2)c2noc3c2c1C(=O)c1ccccc1-3	7.4*	27.8*
